# Source: PubChem BioAssay (NCATS)
# Records with an inconclusive call do not appear. Entries that show only a call come without a potency. Unmarked numbers belong to inactive results. Activity calls are given as the source filed them. Calls follow the shape of the dose curve; as a rule, active = well fitted inhibition curve with a large enough effect; inconclusive = small, poorly fitted or top-dose-only effect; inactive = flat fitted curve, though single readings scatter.
# Assays:
# [1] = system: CRL-7250; assay: Cytotoxic Profiling of Annotated Libraries Using Quantitative High-Throughput Screening (AID 1296008); conditions: Five cell lines viability, CellTiter-Glo ATP luminescence, 48-72 h; hits give low values
# Procedure, shortened: (§1)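 Compounds were pin-transferred onto cells and incubated 48 or 72 hr at 37 degree Celsius, 95% humidity. CellTiter-Glo was added, plates sat 10 min at room temperature, then ATP-coupled luminescence was imaged as the viability read-out.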
# [2] = system: HEK293; assay: as above; conditions: Five cell lines viability, CellTiter-Glo ATP luminescence, 48-72 h; hits give low values
# Procedure, shortened: as §1
# [3] = system: HaCat; assay: as above; conditions: Five cell lines viability, CellTiter-Glo ATP luminescence, 48-72 h; hits give low values
# Procedure, shortened: as §1
# [4] = system: KB-3-1; assay: as above; conditions: Five cell lines viability, CellTiter-Glo ATP luminescence, 48-72 h, hits give low values
# Procedure, shortened: as §1
# [5] = system: NIH3T3; assay: as above; conditions: Five cell lines viability, CellTiter-Glo ATP luminescence, 48-72 h; hits give low values
# Procedure, shortened: as §1
# [6] = system: MCC-13; assay: qHTS assay to identify novel small-molecules to repurpose for Merkel cell carcinoma treatment (AID 1296009); conditions: MCC and control cell lines, CellTiter-Glo viability, 72 h; series mostly up to 46 µM
# Procedure, shortened: (§2)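 qHTS format: cells treated with library compounds in DMSO across 8 (NPC) or 11 (MIPE) concentrations. Readout after 72 hr at 37 degree celsius was CellTiter-Glo luminescence.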
# [7] = system: MCC-26; assay: as above; conditions: MCC and control cell lines, CellTiter-Glo viability, 72 h; series mostly up to 46 µM
# Procedure, shortened: as §2
# [8] = system: MKL-1; assay: as above; conditions: MCC and control cell lines, CellTiter-Glo viability, 72 h; series mostly up to 46 µM
# Procedure, shortened: as §2
# [9] = system: MKL-2; assay: as above; conditions: MCC and control cell lines, CellTiter-Glo viability, 72 h; series mostly up to 46 µM
# Procedure, shortened: as §2
# [10] = system: NIH3T3; assay: as above; conditions: MCC and control cell lines, CellTiter-Glo viability, 72 h; at 44.8 µM (top of the series) unless noted
# Procedure, shortened: as §2
# [11] = system: UISO; assay: as above; conditions: MCC and control cell lines, CellTiter-Glo viability, 72 h; series mostly up to 46 µM
# Procedure, shortened: as §2
# [12] = system: WaGa; assay: as above; conditions: MCC and control cell lines, CellTiter-Glo viability, 72 h; series mostly up to 46 µM
# Procedure, shortened: as §2
# [13] = system: PC49; assay: qHTS profiling for inhibitors of Plasmodium falciparum proliferation (AID 504749); also: potency is read from the fitted curve at half-maximal effect; conditions: P. falciparum in erythrocytes, SYBR Green DNA, 72 h; series mostly up to 28.7 µM
# Procedure, shortened: (§3)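 Parasite proliferation within erythrocytes, 72 h exposure. Endpoint: SYBR Green I fluorescence after overnight lysis at room temperature. Controls: 0.29 uM artemisinin, DMSO.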
# [14] = system: SC27B; assay: as above; conditions: P. falciparum in erythrocytes, SYBR Green DNA, 72 h; series mostly up to 28.7 µM
# Procedure, shortened: as §3
# [15] = system: TAB109; assay: as above; conditions: P. falciparum in erythrocytes, SYBR Green DNA, 72 h; series mostly up to 28.7 µM
# Procedure, shortened: as §3
# [16] = system: TAB113; assay: as above; conditions: P. falciparum in erythrocytes, SYBR Green DNA, 72 h; series mostly up to 28.7 µM
# Procedure, shortened: as §3
# [17] = system: TAB165; assay: as above; conditions: P. falciparum in erythrocytes, SYBR Green DNA, 72 h; series mostly up to 28.7 µM
# Procedure, shortened: as §3
# [18] = system: W2; assay: as above; conditions: P. falciparum in erythrocytes, SYBR Green DNA, 72 h; series mostly up to 28.7 µM
# Procedure, shortened: as §3
# Also: nearly all actives have a fitted effect of over 60% in size.
SMILES,max response [1],max response [2],max response [3],max response [4],outcome [5],outcome [6],outcome [7],outcome [8],outcome [9],outcome [10],outcome [11],outcome [12],Potency [13],Potency [14],Potency [15],Potency [16],Potency [17],Potency [18],max response [5],outcome [1]
O=C(O)[C@@H]1[C@H]2C[C@H]3c4[nH]c5ccccc5c4CCN3C[C@@H]2CC[C@@H]1O,-7.72%,-7.97%,4.24%,7.03%,inactive,inactive,inactive,inactive,inactive,inactive,inactive,inactive,–,–,–,–,–,–,–,–
NNc1nnc(NN)c2ccccc12,4.89%,-11.7%,3.01%,-5.02%,inactive,inactive,inactive,inactive,inactive,inactive,inactive,inactive,inactive,inactive,inactive,inactive,inactive,–,–,–
Cc1c(I)c(=O)n(-c2ccccc2)n1C,1.27%,-2.1%,-20.9%,2.22%,inactive,inactive,inactive,inactive,inactive,inactive,inactive,inactive,inactive,inactive,inactive,inactive,inactive,inactive,–,–
CCCCCC(C)N (configuration not stated),-6.66%,-4.16%,-0.897%,-3.94%,–,inactive,inactive,inactive,inactive,–,inactive,inactive,inactive,inactive,–,inactive,inactive,–,3.25%,–
CN[C@@H]1[C@H](O)[C@H](NC)[C@H]2O[C@@]3(O)C(=O)C[C@@H](C)O[C@H]3O[C@@H]2[C@H]1O,-3.95%,1.03%,0.231%,16.3%,–,inactive,inactive,inactive,inactive,–,inactive,inactive,–,–,–,–,–,–,2.69%,–
CN(C(=O)c1c(O)c2ccccc2n(C)c1=O)c1ccccc1,0.215%,-2.97%,-1.18%,9.88%,inactive,inactive,inactive,inactive,inactive,inactive,inactive,inactive,inactive,inactive,inactive,–,inactive,inactive,–,–
O=c1[nH]c2cc(C(F)(F)F)c(N3CCOCC3)cc2n(CP(=O)(O)O)c1=O,–,2.88%,2.4%,8.61%,inactive,inactive,inactive,inactive,inactive,inactive,inactive,inactive,inactive,inactive,inactive,inactive,inactive,inactive,–,inactive
CCOC(N)=O,1.79%,-1.46%,-12.1%,-7.14%,inactive,inactive,inactive,inactive,inactive,inactive,inactive,inactive,inactive,inactive,inactive,inactive,inactive,inactive,–,–
Cc1ncc(CO)c(CN)c1O,-0.831%,-5.62%,-4.24%,-2%,inactive,inactive,inactive,inactive,inactive,inactive,inactive,inactive,inactive,inactive,inactive,inactive,inactive,–,–,–
NS(=O)(=O)c1cc2c(cc1C(F)(F)F)NCNS2(=O)=O,-22.8%,-7.43%,2.79%,-0.385%,–,inactive,inactive,inactive,inactive,–,inactive,inactive,inactive,inactive,inactive,inactive,inactive,inactive,-4.18%,–
Cc1[nH]c(C)c(Cl)c(=O)c1Cl,–,-10%,-2.26%,-14.2%,–,inactive,inactive,inactive,inactive,–,inactive,inactive,inactive,inactive,inactive,inactive,–,–,-10.7%,inactive
CCN(CC)CCOC(=O)C(c1ccccc1)c1ccccc1,4.76%,-4.53%,-2.12%,0.686%,–,inactive,inactive,inactive,inactive,–,inactive,inactive,inactive,inactive,inactive,inactive,inactive,7.57 µM (active),-4.35%,–
NC(=O)NS(=O)(=O)c1ccc(N)cc1,-2.79%,-4.98%,2.87%,0.448%,inactive,inactive,inactive,inactive,inactive,inactive,inactive,inactive,inactive,inactive,inactive,inactive,inactive,inactive,–,–
CC(=O)NCc1c(I)c(NC(C)=O)c(I)c(C(=O)O)c1I,3.86%,-1.82%,-5.93%,5.09%,–,inactive,inactive,inactive,inactive,–,inactive,inactive,0.005 µM (active),inactive,inactive,inactive,inactive,inactive,-4.33%,–
